# Laboratory results from PubChem BioAssay AID493222 (Johns Hopkins Ion Channel Center, 2011).
# The campaign covered roughly 2,400 compounds. About 95 (4%) were called active.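 Rule for the calls: active = mean of duplicate membrane potential ratios lying over 3 SD above or below the buffer control mean, so actives fall on both sides; inactive = the rest.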 The list is a sample of the results.
# Assay: membrane potential effects in parental HEK293, counter-screen for CHT inhibitor project, cell-based, membrane potential dye (AID 493222);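 note: parental cells lack the transporter so any hit is non-specific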;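 for membrane potential ratio readout (active if shifted either direction beyond buffer ±3SD; no single direction): ratio is peak minus trough fluorescence over baseline after EC90 choline challenge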
# Settings: choline response, at 10 µM; active = decrease or increase beyond buffer ±3SD
row,Structure (SMILES),membrane potential ratio readout (active if shifted either direction beyond buffer ±3SD; no single direction)
1,CCOc1ccccc1Nc1ccc2nonc2c1[N+](=O)[O-],inactive
2,Cc1[nH]c2ccccc2c1C(=O)CN1CCCC(C)C1 (configuration not stated),inactive
3,Cc1ccc2c(C)c(C(=O)N3CCC(N4CCC(C(=O)NC5CC5)CC4)CC3)oc2c1,inactive
4,FC(F)(F)c1cccc(NC(=S)Nc2cccc(Cl)c2)c1,inactive
5,CCN(CC)Cc1c(C(=O)N/N=C/c2cccc(OCc3ccc(F)cc3)c2)nnn1-c1nonc1N,inactive
6,CCCCCn1c(=O)[nH]c2cc(C(=O)NCCCN3CCCCC3C)ccc2c1=O (configuration not stated),inactive
7,CCS(=O)(=O)C1=NSC2=NC(=O)/C(=C\c3ccc(OS(=O)(=O)c4ccccc4)cc3)C(=N)N21,inactive
8,CN(C)c1ccc(Nc2c3c4c(cccc4n(C)c2=O)C(=O)c2ccccc2-3)cc1,inactive
9,COc1ccc(N2C(=O)CNC2=S)cc1,inactive
10,COc1ccc(C(=O)NNC(=S)NC(=O)c2ccccc2)cc1,inactive
11,O=S(=O)(Nc1ccc(Cl)cn1)c1cnc(Cl)c(Br)c1,inactive
12,COc1ccc(-n2nnnc2CNC(=O)c2ccc3ccccc3c2)cc1,inactive
13,COc1ccc(C(CNC(=O)c2cccc(NS(=O)(=O)c3ccc(C)c(F)c3)c2)N2CCCC2)cc1 (configuration not stated),inactive
14,O=C(Nc1ccccc1C(=O)NCCCn1ccnc1)c1ccc(Cl)cc1Cl,inactive
15,COc1ccc2c(c1)OC(O)(C(F)(F)C(F)F)CC2=O (configuration not stated),inactive
16,O=C(CCCN1C(=O)CSc2ncccc21)N1CCN(c2cccc(C(F)(F)F)c2)CC1,inactive
17,CCCCn1c(SCC(=O)NCC2CCCO2)nc2ccc(N3CCOCC3)cc2c1=O (configuration not stated),inactive
18,COc1ccc(NC(=O)c2sc(N)nc2-c2ccccc2)cc1,inactive
19,COC(=O)c1ccccc1NC(=O)Cn1nc(C(F)(F)F)c2c1CCC2,inactive
20,CCc1cc2c(N3CCN(c4nnc(CC)s4)CC3)ncnc2s1,inactive
21,COc1ccc(S(=O)(=O)N2CCN(C(=O)NC3CCCCC3)CC2)cc1,inactive
22,CCNC(=O)CC1C(=O)N(c2ccc(F)cc2)C(=O)N1CCc1sccc1C (configuration not stated),inactive
23,CCN(Cc1ccccc1)S(=O)(=O)c1cc(C(=O)O)ccc1OC,inactive

row,Structure (SMILES),membrane potential ratio readout (active if shifted either direction beyond buffer ±3SD; no single direction)
1,CC1(C)SC2C(NC(=O)COc3ccccc3)C(=O)N2C1C(=O)O (configuration not stated),inactive
2,CCOC(=O)C1(CCOC)CCN(Cc2ccc(C(=O)OC)cc2)CC1,inactive
3,CCC(C(=O)N1CCOCC1)n1c(C(=O)OC)cc2occc21 (configuration not stated),inactive
4,O=C(Cn1nc(C(F)(F)F)c2c1CCC2)NCc1ccc(F)cc1,inactive
5,CCc1ccc2c(c1)C1(NN=C(c3ccccc3)S1)C(=O)N2 (configuration not stated),inactive
6,CC(C)(C)c1ccc(C(=O)CSc2ncn[nH]2)cc1,inactive
7,Cc1ccccc1-n1nnc2c(=O)oc3ccccc3c21,inactive
8,O=C(Nc1ccc(F)c(Cl)c1)C1CCN(S(=O)(=O)c2cccnc2)CC1,inactive
9,Cc1ccc2nc(Nc3ccccc3)cc(C)c2c1,inactive
10,CCc1nc(C)cn1S(=O)(=O)c1cc([N+](=O)[O-])ccc1Cl,2.6 (active)
11,Cc1cc(NS(=O)(=O)c2ccc(NC(=O)C(C)Oc3cccc(C)c3C)cc2)nc(C)n1 (configuration not stated),inactive
12,CC(C(=O)NC1CCS(=O)(=O)C1)N1C(=O)/C(=C/c2ccc(Cl)cc2)SC1=S (configuration not stated),inactive
13,CCc1ccccc1N1CN(Cc2ccco2)CNC1=S,inactive
14,CC1CCCC(NC(=O)c2cccc(N3CCCC3=O)c2)C1C (configuration not stated),inactive
15,O=C1c2cccc3cccc(c23)C(=O)N1CCCCCc1n[nH]c(=S)o1,inactive
16,O=C1/C(=C/c2ccc(F)cc2)SC(=S)N1NS(=O)(=O)c1ccccc1,inactive
17,COc1ccc(OCC(=O)OCCN(C)C)cc1,inactive
18,CCOC(=O)N1CCN(C(=O)c2ccc(CN(c3ccc(C)c(C)c3)S(C)(=O)=O)cc2)CC1,inactive
19,COC(=O)CN1C(C)=Nc2ccc(Br)cc2C1c1ccccc1 (configuration not stated),inactive
20,CC1CCN(C(=O)CN(c2ccc(Oc3ccccc3)cc2)S(C)(=O)=O)CC1,inactive
21,CCCn1c2ccccc2c2cnn(CC(=O)NCCCN3CCCCC3CC)c(=O)c21 (configuration not stated),inactive
22,O=S(=O)(c1cccc(-c2nnc(SC(F)F)n2-c2ccccc2)c1)N1CCCCC1,inactive
23,CCC(C)c1ccc(NC(=S)NCc2ccccn2)cc1 (configuration not stated),inactive

row,Structure (SMILES),membrane potential ratio readout (active if shifted either direction beyond buffer ±3SD; no single direction)
1,O=[N+]([O-])c1ccccc1Nc1ccc(O)cc1,2.4 (active)
2,CCOCCCN(C)C1CCN(C(=O)c2oc3ccccc3c2NC(=O)COc2cccc(C)c2)CC1,3.33 (active)
3,Cc1oc2cc([N+](=O)[O-])c(O)c([N+](=O)[O-])c2c1C(=O)c1ccc(Br)cc1,2.79 (active)
4,O=C(Nc1ccn(Cc2ccccc2)n1)c1n[nH]c([N+](=O)[O-])c1Cl,inactive
5,Cc1c(C(=O)OC(C)C)sc(NC(=O)c2cccnc2)c1C#N,inactive
6,CC1CCN(CCCNC(=O)CN2C(=O)CSc3ccc(S(=O)(=O)N4CCCCC4)cc32)CC1,inactive
7,CC(C)(C)NC(=O)NC(=O)CN1CCC(Cc2ccccc2)CC1,inactive
8,O=C(O/N=C(/c1ccccc1)c1ccncc1)c1ccccc1[N+](=O)[O-],inactive
9,CC(C)n1c(=S)[nH]c2cc(C(F)(F)F)ccc21,inactive
10,Cc1ccc(C(=O)N/C(=C/C=C/c2ccccc2)C(=O)NCc2ccco2)cc1,inactive
11,C/C(=N/NC(=O)c1cc(Cl)ccc1O)C12CC3CC(CC(C3)C1)C2,inactive
12,O=C(O)c1ccc(N/N=C/c2cn(-c3ccccc3)nc2-c2cccs2)cc1,inactive
13,Cc1ccccc1-n1c(C)cc(/C=N/NC(=O)c2ccc(CN3CCOCC3)cc2)c1C,inactive
14,COc1ccc(C(=O)NC(C)c2nccs2)cc1OC1CCN(C(C)C)CC1 (configuration not stated),inactive
15,CC(=O)c1ccc(Oc2cc(C)nc(-n3nc(C)cc3C)n2)cc1,inactive
16,O=C(NCCc1ccc2c(c1)OCCO2)c1cc2ccccc2o1,inactive
17,Oc1c(Cl)cc(Cl)c(Cl)c1Cc1c(O)c(Cl)cc(Cl)c1Cl,inactive
18,Cc1oc2c(F)c(F)c(F)c(F)c2c1S(=O)(=O)Nc1cccc(C(F)(F)F)c1,inactive
19,CC1CN(S(=O)(=O)c2ccc(C(=O)NN3CCN(C)CC3)cc2)CC(C)O1 (configuration not stated),inactive
20,CCC(=O)Nc1nnc(S(=O)(=O)N(CC(C)C)c2ccccc2)s1,inactive
21,O=C(O)CC1=C(Nc2ccccc2)C(=O)N(c2ccccc2)C1c1ccc(Cl)cc1 (configuration not stated),inactive
